According to PubChem BioAssay:

target: Neurogenic locus notch homolog protein 2 (Homo sapiens) (UniProt Q04721); experiment: Notch2 binders on small-molecule microarrays, primary screen, biochemical, small-molecule microarray, 635 nm fluorescence, stem cell growth factors (AID 1073); conditions: Notch2 binding, higher = more signal
Sequence (Q04721 whole entry, looked up): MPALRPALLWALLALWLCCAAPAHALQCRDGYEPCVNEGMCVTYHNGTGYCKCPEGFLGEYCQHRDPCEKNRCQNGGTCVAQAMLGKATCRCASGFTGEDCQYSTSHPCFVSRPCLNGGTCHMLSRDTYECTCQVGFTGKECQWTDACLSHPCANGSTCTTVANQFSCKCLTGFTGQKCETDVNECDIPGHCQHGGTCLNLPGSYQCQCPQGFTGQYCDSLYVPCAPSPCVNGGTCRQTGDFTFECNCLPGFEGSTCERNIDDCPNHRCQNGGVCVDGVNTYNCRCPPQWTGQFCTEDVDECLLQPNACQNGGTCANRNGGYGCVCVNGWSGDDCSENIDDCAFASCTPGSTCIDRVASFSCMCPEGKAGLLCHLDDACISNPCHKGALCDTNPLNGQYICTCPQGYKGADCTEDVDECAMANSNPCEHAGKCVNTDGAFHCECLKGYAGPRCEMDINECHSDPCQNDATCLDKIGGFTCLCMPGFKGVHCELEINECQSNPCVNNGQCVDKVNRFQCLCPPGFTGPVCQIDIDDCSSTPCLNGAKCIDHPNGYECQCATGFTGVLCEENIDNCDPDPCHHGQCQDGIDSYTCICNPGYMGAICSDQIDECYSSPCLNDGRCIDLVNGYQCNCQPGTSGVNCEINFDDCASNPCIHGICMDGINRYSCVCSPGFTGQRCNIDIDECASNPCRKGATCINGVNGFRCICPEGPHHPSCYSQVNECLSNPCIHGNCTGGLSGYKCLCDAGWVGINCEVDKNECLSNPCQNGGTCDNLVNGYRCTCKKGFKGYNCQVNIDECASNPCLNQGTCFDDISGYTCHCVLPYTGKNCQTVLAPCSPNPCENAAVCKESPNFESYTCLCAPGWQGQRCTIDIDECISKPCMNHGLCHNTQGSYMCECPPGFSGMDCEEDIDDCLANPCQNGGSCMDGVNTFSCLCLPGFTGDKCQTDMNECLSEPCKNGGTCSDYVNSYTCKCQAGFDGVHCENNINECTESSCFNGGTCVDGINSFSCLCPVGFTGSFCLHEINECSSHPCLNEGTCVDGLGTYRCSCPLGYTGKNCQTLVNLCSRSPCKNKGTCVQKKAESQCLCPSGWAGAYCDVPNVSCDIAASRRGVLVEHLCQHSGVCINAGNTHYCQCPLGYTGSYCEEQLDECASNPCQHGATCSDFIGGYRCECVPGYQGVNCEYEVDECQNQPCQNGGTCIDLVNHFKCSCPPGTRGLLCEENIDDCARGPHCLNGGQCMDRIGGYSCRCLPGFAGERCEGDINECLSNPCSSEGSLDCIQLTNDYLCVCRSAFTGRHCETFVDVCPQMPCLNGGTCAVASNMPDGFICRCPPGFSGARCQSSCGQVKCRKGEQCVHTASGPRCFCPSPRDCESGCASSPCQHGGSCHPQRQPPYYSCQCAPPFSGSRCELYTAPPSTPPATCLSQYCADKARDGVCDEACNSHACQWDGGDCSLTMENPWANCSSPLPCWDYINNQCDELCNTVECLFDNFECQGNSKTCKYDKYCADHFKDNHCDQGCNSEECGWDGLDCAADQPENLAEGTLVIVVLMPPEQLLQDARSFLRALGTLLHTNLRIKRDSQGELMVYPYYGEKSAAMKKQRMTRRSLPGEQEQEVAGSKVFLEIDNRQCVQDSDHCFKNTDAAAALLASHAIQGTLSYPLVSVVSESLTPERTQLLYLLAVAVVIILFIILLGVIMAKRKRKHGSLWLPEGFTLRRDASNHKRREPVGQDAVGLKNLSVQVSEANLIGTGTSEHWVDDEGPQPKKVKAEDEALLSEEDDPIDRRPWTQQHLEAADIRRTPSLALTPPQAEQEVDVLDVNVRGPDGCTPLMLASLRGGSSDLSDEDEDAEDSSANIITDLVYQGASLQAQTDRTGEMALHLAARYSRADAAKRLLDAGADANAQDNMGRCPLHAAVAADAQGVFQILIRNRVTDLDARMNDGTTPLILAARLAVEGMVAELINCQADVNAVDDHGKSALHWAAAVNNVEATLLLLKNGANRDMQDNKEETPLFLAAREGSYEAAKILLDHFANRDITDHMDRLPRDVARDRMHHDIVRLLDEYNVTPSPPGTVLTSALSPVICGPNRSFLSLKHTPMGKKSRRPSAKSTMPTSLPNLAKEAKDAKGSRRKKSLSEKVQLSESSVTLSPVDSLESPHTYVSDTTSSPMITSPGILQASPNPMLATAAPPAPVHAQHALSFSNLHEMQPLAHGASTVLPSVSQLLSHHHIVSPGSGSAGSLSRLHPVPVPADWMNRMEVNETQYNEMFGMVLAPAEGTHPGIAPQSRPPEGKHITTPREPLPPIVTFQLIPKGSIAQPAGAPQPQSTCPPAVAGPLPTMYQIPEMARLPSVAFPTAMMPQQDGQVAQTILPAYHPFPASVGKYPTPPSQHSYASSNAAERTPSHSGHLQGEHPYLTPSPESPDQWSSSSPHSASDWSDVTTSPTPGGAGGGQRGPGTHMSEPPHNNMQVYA

Q: For `C=CCC(OC(C)=O)[C@@H]1[C@@H](N(Cc2ccc(-c3cccc(C(F)(F)F)c3)o2)C(=O)Cc2ccc(OC)cc2)c2cc(OCCCO)ccc2N1C(=O)Cc1ccc(OC)cc1` (some centres not stated), which composite z-score is on record?
A: -0.17

Q: For `C[n+]1ccc2ccc(O)cc2c1`, which composite z-score is on record?
A: 0.12

Q: Which composite z-score does the source give for `C=C(CCCC)/C(=C/C[C@H](OC(C)=O)c1ccc(CO)o1)c1cc(C(=O)OC)ccc1OC` here?
A: -0.0467

Q: For `COCCOC(=O)N1C(=O)[C@@]2(c3cc(C#Cc4ccc(OC)cc4)ccc31)[C@H](c1ccc(OCCO)cc1)N1[C@H](c3ccccc3)[C@H](c3ccccc3)OC(=O)[C@H]1[C@@H]2C(=O)N1CCc2cc(OC)c(OC)cc2C1`, which composite z-score is on record?
A: 0.871

Q: Which composite z-score does the source give for `CC(C)C(O)C1C=CC2C(=O)N(C)C(=O)C2N1N1CCCCC1` (configuration not stated) here?
A: 1.51

Q: `CCN(CC)c1ccc(N2CC=CC34O[C@@H]5C=CCOC(=O)[C@@H]5[C@H]3C(=O)N(CCCCCO)[C@@H]4C2=O)cc1` (some centres not stated) was tested. Which composite z-score did it give?
A: -0.866

Q: For `Cc1cc(C)c(C(O)C2C=CC3C(=O)NC(=O)C3N2Nc2ccccn2)c(C)c1` (configuration not stated), which composite z-score is on record?
A: 0.486

target: Pro-neuregulin-1, membrane-bound isoform (Homo sapiens) (UniProt Q02297); experiment: NRG1 binders on small-molecule microarrays, primary screen, psychiatric disease protein project, biochemical, small-molecule microarray, fluorescence 635/667 (AID 1075); conditions: NRG1 binding, 635 nm fluorescence, higher = more signal;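 further: score combines 667 nm spot fluorescence with signal to noise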
Sequence (Q02297 whole entry, looked up, canonical isoform): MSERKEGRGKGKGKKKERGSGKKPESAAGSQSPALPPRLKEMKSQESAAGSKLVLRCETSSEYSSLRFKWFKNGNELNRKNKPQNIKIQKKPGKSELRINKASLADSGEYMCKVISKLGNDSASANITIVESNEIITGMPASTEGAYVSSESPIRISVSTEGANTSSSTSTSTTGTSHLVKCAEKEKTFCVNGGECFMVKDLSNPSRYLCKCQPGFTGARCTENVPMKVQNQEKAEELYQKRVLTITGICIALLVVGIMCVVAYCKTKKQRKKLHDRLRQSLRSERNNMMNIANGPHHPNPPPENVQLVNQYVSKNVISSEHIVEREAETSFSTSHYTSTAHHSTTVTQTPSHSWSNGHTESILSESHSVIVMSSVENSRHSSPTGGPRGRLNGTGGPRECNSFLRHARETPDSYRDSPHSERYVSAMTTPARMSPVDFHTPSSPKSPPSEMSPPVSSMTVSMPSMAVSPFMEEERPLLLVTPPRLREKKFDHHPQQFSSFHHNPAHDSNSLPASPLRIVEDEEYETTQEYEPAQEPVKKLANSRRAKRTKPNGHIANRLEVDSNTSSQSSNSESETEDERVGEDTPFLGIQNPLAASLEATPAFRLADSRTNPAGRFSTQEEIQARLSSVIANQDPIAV

Q: With `O=C1c2ccccc2[C@](Cc2ccccc2I)(C(=O)O)[C@H](c2ccc(CO)cc2)N1Cc1ccccc1C(F)(F)F` as the compound, how does the composite z-score read?
A: 1.62

Q: With `C=CCN1C(=O)[C@@]2(O[C@@H](CCO)[C@H]([Si](C)(C)c3ccc(OC)cc3)[C@H]2C)c2cc(NC(C)=O)ccc21` as the compound, how does the composite z-score read?
A: 0.864

Q: For `O=C1O[C@@H](c2ccccc2)[C@@H](c2ccccc2)N2[C@@H](c3ccc(O)cc3)[C@]3(C(=O)Nc4ccccc43)[C@@H](C(=O)NC[C@H](O)c3ccccc3)[C@H]12`, which composite z-score is on record?
A: 1.69

Q: Which composite z-score does the source give for `C=C(CCCC)C(=O)CC[C@@H](OC(=O)c1ccccc1-c1ccccc1C(=O)O)c1ccc(CO)o1` here?
A: 0.504

Q: Which composite z-score does the source give for `COCCOC(=O)N1C(=O)[C@@]2(c3cc(C#CCCO)ccc31)[C@H](c1ccc(O)cc1)N1[C@H](c3ccccc3)[C@H](c3ccccc3)OC(=O)[C@H]1[C@@H]2C(=O)N1CCCCCCC1` here?
A: 0.853

Q: `O=C(NCC(O)CO)[C@]1(CCS(=O)(=O)c2ccccc2)N=C(c2ccc(OCCCO)cc2)O[C@@H]1c1ccccc1` (some centres not stated) was tested. Which composite z-score did it give?
A: 2.3

Q: Which composite z-score does the source give for `CC(C)NC(=O)[C@@H]1c2ccccc2C(=O)N(C2CCCCC2)[C@H]1c1ccc(CO)cc1` here?
A: 1.15

Q: `CCOC(=O)C=Cc1cccc(OC)c1O` was tested. Which composite z-score did it give?
A: -0.196

Q: How did the composite z-score turn out when `NC(=O)NCC#Cc1ccc2c(c1)[C@]1(C(=O)N2)[C@H](C(=O)NC[C@H](O)c2ccccc2)[C@H]2C(=O)O[C@H](c3ccccc3)[C@H](c3ccccc3)N2[C@@H]1c1ccccc1OCCO` was run?
A: 1.21

Q: For `CN1C(=O)C2C(C1=O)C1C=C(c3ccc(CO)cc3)C2C(C2CC2)N1Cc1cc2c(cc1Br)OCO2` (configuration not stated), which composite z-score is on record?
A: 1.46

Q: With `O=C1OCCC/C=C\[C@H]2OC34C=CCN(Cn5nnc6ccccc65)C(=O)[C@H]3N(CCCO)C(=O)[C@@H]4C12` (some centres not stated) as the compound, how does the composite z-score read?
A: 0.995

Q: With `CC(C)N1C(=O)c2ccccc2[C@](C)(C(=O)NC2CC2)[C@@H]1c1ccc(CO)cc1` as the compound, how does the composite z-score read?
A: 0.602

Q: With `O=C1C2C=CC(C(O)CCc3ccccc3)N(Nc3ccccc3)C2C(=O)N1c1ccccc1` (configuration not stated) as the compound, how does the composite z-score read?
A: 2.09

Q: How did the composite z-score turn out when `O=C1O[C@H](c2ccccc2)[C@H](c2ccccc2)N2[C@H]1[C@@H](C(=O)N1CCCCCCC1)[C@]1(C(=O)Nc3ccc(C#CC4=CCCCC4)cc31)[C@H]2c1ccc(O)cc1` was run?
A: 2.87

Q: `CC(C)OC(=O)C1=CCC(c2cccc(Cl)c2)O1` (configuration not stated) was tested. Which composite z-score did it give?
A: 0.754

Q: `C=CCN1C(=O)[C@@]2(O[C@@H](CCO)[C@H]([Si](C)(C)c3ccc(OC)cc3)[C@H]2C)c2cc(N3C(=O)COc4ccccc43)ccc21` was tested. Which composite z-score did it give?
A: 1.02

Q: With `C=CCC(OC(C)=O)[C@@H]1[C@@H](N(Cc2ccc(-c3ccccc3)cc2)C(=O)c2ccc(C)cc2)c2cc(OCCCO)ccc2N1C(=O)c1ccc2ccccc2n1` (some centres not stated) as the compound, how does the composite z-score read?
A: 0.676

Q: For `COCCOC(=O)N1C(=O)[C@@]2(c3cc(C#CC4=CCCCC4)ccc31)[C@H](c1ccc(OCCO)cc1)N1[C@H](c3ccccc3)[C@H](c3ccccc3)OC(=O)[C@H]1[C@@H]2C(=O)Nc1nc2ccccc2s1`, which composite z-score is on record?
A: 0.93

Q: With `O=[N+]([O-])c1ccc(C[n+]2ccc(CCCO)cc2)o1` as the compound, how does the composite z-score read?
A: 0.856

Q: With `C=C(C)[C@@H]1CC=C(C(O)C2C=CC3C(=O)N(Cc4ccccc4)C(=O)C3N2n2cnnc2)CC1` (some centres not stated) as the compound, how does the composite z-score read?
A: 0.485

Q: Which composite z-score does the source give for `CCCNC(=O)[C@@]1(C)c2ccccc2C(=O)N(Cc2cc(F)cc(C(F)(F)F)c2)[C@H]1c1ccc(CO)cc1` here?
A: 0.27

Q: With `CO[C@H]1O[C@H](CO)[C@@H](OC(=O)Nc2cccc(F)c2)[C@H](OC(=O)Nc2ccccc2-c2ccccc2)[C@@H]1OC(=O)Nc1ccccc1-c1ccccc1` as the compound, how does the composite z-score read?
A: 1.75

Q: Which composite z-score does the source give for `CCOC(=O)N1C(c2ccc(OCCCO)cc2)=NC(C(=O)OC)N1C(=O)OCC` (configuration not stated) here?
A: 1.39

Q: Which composite z-score does the source give for `COCCCNC(=O)[C@@]1(Cc2ccccc2I)c2ccccc2C(=O)N(Cc2ccccc2)[C@H]1c1ccc(CO)cc1` here?
A: 0.542

Q: `COc1ccc(C#Cc2ccc3c(c2)[C@]2(C(=O)N3)[C@H](C(=O)N3CCN(c4ncccn4)CC3)[C@H]3C(=O)O[C@H](c4ccccc4)[C@H](c4ccccc4)N3[C@@H]2c2ccc(O)cc2)cc1` was tested. Which composite z-score did it give?
A: 1.19

Q: `CN(C)CCCC[C@@H]1NC(=O)[C@@H]2C[C@H](C(=O)NCc3ccc(F)cc3)[C@H](c3cccc(OCCO)c3)N2C1=O` was tested. Which composite z-score did it give?
A: 0.617

Q: Which composite z-score does the source give for `O=C1O[C@@H](c2ccccc2)[C@@H](c2ccccc2)N2[C@@H](c3ccc(O)cc3)[C@]3(C(=O)Nc4ccc(C#CCCO)cc43)[C@@H](C(=O)O)[C@H]12` here?
A: 1.91

Q: For `CC(C)NC(=O)[C@@]1(c2ccc([N+](=O)[O-])cc2)CC(=O)N(C(C)C)[C@@H]1c1ccc(CO)cc1`, which composite z-score is on record?
A: -0.524

Q: `C=CCC(OC(C)=O)[C@@H]1[C@@H](N(Cc2ccc(-c3cccc(C(F)(F)F)c3)o2)C(=O)Cc2ccc(OC)cc2)c2cc(OCCCO)ccc2N1C(=O)Cc1ccc(OC)cc1` (some centres not stated) was tested. Which composite z-score did it give?
A: 0.783

Q: With `C[n+]1ccc2ccc(O)cc2c1` as the compound, how does the composite z-score read?
A: 0.615

Q: `C=C(CCCC)/C(=C/C[C@H](OC(C)=O)c1ccc(CO)o1)c1cc(C(=O)OC)ccc1OC` was tested. Which composite z-score did it give?
A: 0.714

Q: For `COCCOC(=O)N1C(=O)[C@@]2(c3cc(C#Cc4ccc(OC)cc4)ccc31)[C@H](c1ccc(OCCO)cc1)N1[C@H](c3ccccc3)[C@H](c3ccccc3)OC(=O)[C@H]1[C@@H]2C(=O)N1CCc2cc(OC)c(OC)cc2C1`, which composite z-score is on record?
A: 0.424

Q: How did the composite z-score turn out when `CC(C)C(O)C1C=CC2C(=O)N(C)C(=O)C2N1N1CCCCC1` (configuration not stated) was run?
A: 0.856

Q: For `CCN(CC)c1ccc(N2CC=CC34O[C@@H]5C=CCOC(=O)[C@@H]5[C@H]3C(=O)N(CCCCCO)[C@@H]4C2=O)cc1` (some centres not stated), which composite z-score is on record?
A: 1.42

Q: How did the composite z-score turn out when `Cc1cc(C)c(C(O)C2C=CC3C(=O)NC(=O)C3N2Nc2ccccn2)c(C)c1` (configuration not stated) was run?
A: 1.65
